In the library only some 1.5% were active in any assay of this set; here they are far more common.
RN4220 kill: kills Staphylococcus aureus RN4220. S. aureus RN4220 growth, OD600, 16 h. inhibition, % (no concentration beside the values). 330,000 compounds, 0.33% hits. AID 1259311; in the data active = inhibition above about 85%;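 also: plate controls were untreated cells for no effect and reference antibiotic for full effect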
CCHFV vOTU inh: blocks the CCHF virus ovarian tumor domain protease; CCHFV vOTU protease, Pep-AMC fluorescence; inhibition, % at 11.5 µM; 370,000 compounds, 0.55% hits; AID 651958; in the data active = inhibition above about 30%; also: 0% = vehicle wells with enzyme and 100% = no enzyme wells
VHR inh abs: DUSP3 (human) phosphatase inhibition. inhibition, % at 13.3 µM. P51452. 290,000 compounds, 0.52% hits. recombinant VHR phosphatase, pNPP absorbance; in the data active = inhibition above about 50%
Target sequence (P51452 whole entry, looked up): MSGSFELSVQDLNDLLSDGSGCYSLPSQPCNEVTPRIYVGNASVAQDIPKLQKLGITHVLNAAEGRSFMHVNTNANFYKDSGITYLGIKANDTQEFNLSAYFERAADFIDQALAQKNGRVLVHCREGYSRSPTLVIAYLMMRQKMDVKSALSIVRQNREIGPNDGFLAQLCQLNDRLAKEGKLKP
ugtP null kill: kills S. aureus RN4220 lacking UgtP. S. aureus RN4220 ugtP deletion, OD600 growth, 16 h. growth inhibition, % (no concentration beside the values). 330,000 compounds, 0.54% hits. AID 1259309; in the data active = growth inhibition above about 68%;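 also: plate controls were untreated wells for no effect and antibiotic for full effect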
SSB-PriA inh: K. pneumoniae PriA-SSBct interaction inhibition; AlphaScreen SSBct-PriA binding, biotinylated peptide; inhibition, % at 33 µM; 430,000 compounds, 0.6% hits; AID 1272365; in the data active = inhibition mostly above about 37%, no sharp cut-off; inactive = mostly below about 20%;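 also: plate controls were negative control peptide for no effect and reference peptide for full effect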
* = called active by the depositor; i = inactive; x = no result given; + = active, no number; ! = not active in a repeat.

SMILES	RN4220 kill	CCHFV vOTU inh	VHR inh abs	ugtP null kill	SSB-PriA inh
O=C(CCCS(=O)(=O)c1ccccc1)Nc1nccs1	x	x	x	x	1
O=C(O)C(Cc1c[nH]c2ccccc12)N1C(=O)c2ccccc2C1=O (stereo not given)	4	-7	52*!	5	-5
C=CCN=c1scc(-c2ccc(C)cc2)n1/N=C/c1ccccn1	x	x	x	x	+
C[n+]1cn(CC(O)COCc2ccccc2)c2ccccc21 (stereo not given)	4	-11	33	-2	-11
Cc1ccc(OCC(=O)Nc2nc(-c3ccccn3)cs2)c(C)c1	25	6	x	-3	4
CN1CCN(c2cc(N3CCCC3)ccc2[N+](=O)[O-])CC1	x	x	x	x	59*
O=C(NCCCN1CCCC1)c1ccc2c(c1)N(Cc1ccccc1F)C(=O)c1ccccc1S2(=O)=O	-4	-6	51*	0	-1
CC(C)c1cc(=O)n2c(n1)SCC2CC(=O)NCCc1c[nH]c2ccccc12 (stereo not given)	x	x	x	x	16
CC1CCN(S(=O)(=O)c2ccc3c(c2)oc(=O)n3CC(=O)N2c3ccccc3CC2C)CC1 (stereo not given)	6	-4	21	3	98*
CC(=O)N1CCN(C(=O)c2cc(-c3ccccc3)nc3c2c(C)nn3C2CCS(=O)(=O)C2)CC1 (stereo not given)	x	x	x	x	-5
Cc1cccc(N2CCN(S(=O)(=O)c3ccc4c(c3)CCN4C(=O)CCC(=O)O)CC2C)c1 (stereo not given)	-13	1	54*	-5	-6
O=S1(=O)C=C(Sc2nc3cc(Cl)ccc3o2)c2ccccc21	42	x	17	91*	-15
Fc1ccccc1-n1c(-c2ccc3ccccc3n2)n[nH]c1=S	-7	-2	53*	0	-8
COCCn1c(=NC(=O)c2ccc(S(=O)(=O)N3CC(C)OC(C)C3)cc2)sc2c(C)cc(C)cc21 (stereo not given)	x	x	x	x	-16
CC(=O)Oc1oc(-c2ccccc2)nc1C=Nc1ccccc1	2	5	52*	-1	-3
Cc1cc(C(=O)Nc2nc(-c3ccccn3)cs2)no1	x	x	x	x	75*
O=c1c2ccccc2c(-c2n[nH]c(=S)o2)nn1Cc1ccccc1	30	-2	-16	5	-6
CSc1ccccc1C(=O)Nc1nc(-c2ccc(F)cc2)cs1	x	x	x	x	11
COc1ccc(N2CCN(C(=O)c3ccc(S(=O)(=O)N4CCOCC4)cc3)CC2)cc1	0	-2	51*	2	-18
Cn1c(SCc2ccccc2)nc(N)c(N=O)c1=O	-4	-10	x	95*	-27
CC1CCc2c(sc(Nc3nc4c(F)cccc4s3)c2C(N)=O)C1 (stereo not given)	37	8	7	19	51*!
C=CCN1CCN(C(=O)c2ccc(-c3ccccc3)cc2)CC1	4	-10	8	9	1
O=[N+]([O-])c1c(Nc2ccccc2O)cc(Cl)c2nonc12	98*	13	-4	87	17
COc1cccc(Cn2nc3n(CCC(=O)NC4CCCCC4)c(=O)c4ccccc4n3c2=O)c1	x	x	x	x	-10
CCCS(=O)(=O)NCCn1ccnc1C1CC1	x	x	x	x	-15
SMILES	RN4220 kill	CCHFV vOTU inh	VHR inh abs	ugtP null kill	SSB-PriA inh
Cc1cccc2c1NC(=O)/C2=C\C(=O)c1cccs1	97*	-6	-11	98*	-9
O=c1cc(N=Nc2ccc(Cl)cc2)[nH]c(=O)[nH]1	100*	-1	5	100*	1
O=C(CCSc1ccccc1)NCCn1ccc(-c2cccs2)n1	x	x	x	x	0
Cc1cc(C)nc(SCc2ccc(C(=O)O)o2)n1	2	10	22	6	-15
Cc1ccc(C(=O)ONc2ccc(N=O)cc2)cc1	1	5	0	100*	0
c1ccc(-c2cn(C[C@H]3CC[C@H](Cn4cc(-c5ccccn5)nn4)O3)nn2)nc1	x	-2	28	x	109*
CC1(C)C2CCC1(C)C(OCC[N+](C)(C)CC(=O)OC1CCCCC1)C2 (stereo not given)	77	2	4	100*	3
O=C(CSc1ccccc1Cl)c1ccco1	15	7	14	87*	-15
COc1ccc(-c2ccc(/C=C3/C(=N)N4C=CSC4=NC3=O)o2)c([N+](=O)[O-])c1	21	24	4	94*	-13
CCCCC(NC(=O)Cc1c(C)c2cc3c4c(oc3cc2oc1=O)CCCC4)C(=O)O (stereo not given)	3	-10	-1	-1	9
COc1ccc(N(C)S(=O)(=O)c2ccsc2-c2nc(-c3cccnc3)no2)cc1Cl	x	x	x	x	-1
O=C(NN=CC1C(=O)NC(=S)N(c2ccccc2)C1=O)c1ccc(O)cc1 (stereo not given)	3	x	x	5	5
CCc1ccccc1NC(=O)NCCNC(=O)c1ccc(NC(=O)C2CC2)cc1	x	x	x	x	-15
CCc1ccc(NC(=O)Nc2c[nH]c3ccccc23)cc1	x	x	x	x	38*
COc1cc(OC)c(NC2=CC(=O)C(=O)c3ccccc32)cc1Cl	x	16	66	x	-5
CN(C)CCCN(C(=O)c1ccc2ccccc2c1)c1nc2cc3c(cc2s1)OCO3	-4	22	31	-4	29
Clc1ccc(CO/N=C/c2cccs2)cc1	x	10	9	x	i
CCS(=O)(=O)N1CCc2ccc(NS(=O)(=O)c3cc(Cl)ccc3OC)cc2C1	x	x	x	x	-8
CCOc1ccccc1N1CCN(C(=O)C2c3ccccc3Oc3ccccc32)CC1	-11	3	50*	0	7
O=C(NCCn1ccnc1-c1ncccn1)c1ccccc1Cl	x	x	x	x	78*
CCOC(=O)CC1=C(C(=O)OCC)C2(C(=O)Nc3ccccc32)C(C#N)=C(N)O1 (stereo not given)	53	27	0	44	-21
Cc1ccc(SCC(=O)Nc2ccc(Br)cc2)cc1	x	x	x	x	-19
COc1cc(C(=O)NN=Cc2sc(N3CCOCC3)nc2-c2ccccc2)cc(OC)c1OC	-6	x	x	7	2
O=C(Nc1ccc(Cl)c(C(F)(F)F)c1)c1cc2ccccc2c(=O)s1	x	x	x	x	-9
COc1ccc(CNC(=O)C2CCN(C(=O)N3CCOc4ccc(C)cc43)CC2)cc1	-11	23	51*	-3	-6
SMILES	RN4220 kill	CCHFV vOTU inh	VHR inh abs	ugtP null kill	SSB-PriA inh
COc1ccccc1CNC(=O)c1cc(-c2ccncc2)nc2c(Cl)cccc12	0	-9	2	10	6
CCCCCCCCC(=O)NNC(=O)c1c(O)c2ccccc2n(CCC)c1=O	98*	-2	3	98*	-13
Nc1ccccc1Nc1ccncc1[N+](=O)[O-]	-5	-6	-12	-7	-11
CCOC(=O)c1c(C(F)(F)F)cc(-c2ccc(F)cc2)nc1C	1	15	22	94*	-90
CS(=O)(=O)N(CC(=O)N1CCN(Cc2ccccc2)CC1)c1ccccc1F	x	6	17	x	52*
CCn1nc(NC(=O)C(C)C)c2cc3cccc(C)c3nc21	0	6	56*	-6	-9
COc1ccc(C(=O)NCCc2ccc3c(c2)CCCN3C)cc1	x	x	x	x	33
COC(=O)C(=CNc1cccc2ccccc12)[N+](=O)[O-]	x	x	x	x	55*
CN=c1scc(-c2ccccc2F)n1/N=C(\C)c1cccnc1	x	22	58*	x	x
